Measured values as given in the supplement of paper PMC8728848.
This is one part of a sample in which the strongest signals are shown more often than they occur.

Key:
Test in all cases: glycan array binding signal (z-score within array); higher = stronger binding
Details in all cases: glycan notation: IUPAC condensed, linker removed
GalNAc(b1-3)GalNAc = target: GalNAc(b1-3)GalNAc
How it was run: (§1)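 Negative Z-scores can be read as non-binding. The Z-score is calculated within each array and then averaged across arrays of one protein sequence at different concentrations or buffers and across linkers. Arrays, 3228 in all, were curated from the Consortium for Functional Glycomics database and kept only where the protein sequence was available.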

[1] = target: GlcNAc(a1-4)Gal(b1-4)GlcNAc
How it was run: as §1

[2] = target: GlcNAc(a1-4)Gal(b1-4)GlcNAc(b1-3)Gal(b1-4)Glc
How it was run: as §1

[3] = target: GlcNAc(a1-4)Gal(b1-4)GlcNAc(b1-3)Gal(b1-4)GlcNAc
How it was run: as §1

[4] = target: GlcNAc(a1-4)Gal(b1-4)GlcNAc(b1-3)Gal(b1-4)GlcNAc(b1-3)Gal(b1-4)GlcNAc
How it was run: as §1

[5] = target: GlcNAc(b1-2)[GlcNAc(b1-6)]Man(a1-6)[GlcNAc(b1-4)][GlcNAc(b1-2)Man(a1-3)]Man(b1-4)GlcNAc(b1-4)GlcNAc
How it was run: as §1

[6] = target: GlcNAc(b1-3)Gal(b1-4)GlcNAc(b1-3)Gal(b1-4)GlcNAc(b1-2)Man(a1-3)[GlcNAc(b1-3)Gal(b1-4)GlcNAc(b1-3)Gal(b1-4)GlcNAc(b1-2)Man(a1-6)]Man(b1-4)GlcNAc(b1-4)[Fuc(a1-6)]GlcNAc
How it was run: as §1

[7] = target: GlcNAc(b1-3)Gal(b1-4)GlcNAc(b1-3)Gal(b1-4)GlcNAc(b1-3)GalNAc
How it was run: as §1

[8] = target: GlcNAc(b1-4)[GlcNAc(b1-6)]GalNAc
How it was run: as §1

GlcNAc(b1-6)GalNAc = target: GlcNAc(b1-6)GalNAc
How it was run: as §1

[9] = target: Man(a1-2)Man(a1-6)[Man(a1-3)]Man(a1-6)[Man(a1-2)Man(a1-2)Man(a1-3)]Man
How it was run: as §1

Man(b1-4)GlcNAc = target: Man(b1-4)GlcNAc
How it was run: as §1

[10] = target: Neu5Ac(a2-3)Gal(b1-3)GlcNAc(b1-2)Man(a1-3)[GlcNAc(b1-4)][Neu5Ac(a2-3)Gal(b1-3)GlcNAc(b1-2)Man(a1-6)]Man(b1-4)GlcNAc(b1-4)GlcNAc
How it was run: as §1

[11] = target: Neu5Ac(a2-3)Gal(b1-4)GlcNAc(b1-2)Man(a1-3)[Neu5Ac(a2-3)Gal(b1-4)GlcNAc(b1-2)Man(a1-6)]Man(b1-4)GlcNAc(b1-4)GlcNAc
How it was run: as §1

[12] = target: Neu5Ac(a2-3)Gal(b1-4)GlcNAc(b1-3)Gal(b1-4)GlcNAc(b1-3)Gal(b1-4)GlcNAc(b1-2)Man(a1-3)[Neu5Ac(a2-3)Gal(b1-4)GlcNAc(b1-3)Gal(b1-4)GlcNAc(b1-3)Gal(b1-4)GlcNAc(b1-2)Man(a1-6)]GalNAc
How it was run: as §1

[13] = target: Neu5Ac(a2-3)Gal(b1-4)GlcNAc(b1-6)GalNAc
How it was run: as §1

[14] = target: Neu5Ac(a2-3)[GalNAc(b1-4)]Gal(b1-4)Glc
How it was run: as §1

[15] = target: Neu5Ac(a2-6)Gal(b1-4)GlcNAc(b1-2)Man(a1-3)Man(b1-4)GlcNAc(b1-4)GlcNAc
How it was run: as §1

[16] = target: Neu5Ac(a2-6)Gal(b1-4)GlcNAc(b1-2)Man(a1-3)[Neu5Ac(a2-3)Gal(b1-4)GlcNAc(b1-2)Man(a1-6)]Man(b1-4)GlcNAc(b1-4)GlcNAc
How it was run: as §1

[17] = target: Neu5Ac(a2-6)Gal(b1-4)GlcNAc(b1-3)Gal(b1-4)GlcNAc(b1-3)Gal(b1-4)GlcNAc(b1-2)Man(a1-3)[Neu5Ac(a2-6)Gal(b1-4)GlcNAc(b1-3)Gal(b1-4)GlcNAc(b1-3)Gal(b1-4)GlcNAc(b1-2)Man(a1-6)]GalNAc
How it was run: as §1

[18] = target: Neu5Ac(a2-6)Gal(b1-4)GlcNAc(b1-6)[Gal(b1-3)GlcNAc(b1-3)]Gal(b1-4)Glc
How it was run: as §1

[19] = target: Neu5Ac(a2-6)GlcNAc(b1-4)GlcNAc
How it was run: as §1

[20] = target: Neu5Ac(a2-8)Neu5Ac(a2-3)Gal(b1-3)GalNAc(b1-4)[Neu5Ac(a2-3)]Gal(b1-4)Glc
How it was run: as §1

[21] = target: Neu5Ac(a2-8)Neu5Ac(a2-3)[Gal(b1-3)GalNAc(b1-4)]Gal(b1-4)Glc
How it was run: as §1

B1: AFL6 (Aspergillus fumigatus), Q4WKJ1 (protein)
chain: MSFHLTAEDIRIEDGHRLVARLRNADGDLQDASIDLNTCLGNDNGHFQWDGVDFSHSAQDVHFAIEGGGQVPVLRAQLANQDGEFQDADVNLSERIENINGEFVFH
- glycan array binding signal (z-score) (GalNAc(b1-3)GalNAc): -0.414
- glycan array binding signal (z-score) [1]: 2.64
- glycan array binding signal (z-score) [2]: 2.89
- glycan array binding signal (z-score) [3]: 3.58
- glycan array binding signal (z-score) [4]: 3.77
- glycan array binding signal (z-score) [5]: -0.56
- glycan array binding signal (z-score) [6]: 2.48
- glycan array binding signal (z-score) [7]: -0.176
- glycan array binding signal (z-score) [8]: -0.154
- glycan array binding signal (z-score) (GlcNAc(b1-6)GalNAc): -0.476
- glycan array binding signal (z-score) [9]: -0.466
- glycan array binding signal (z-score) (Man(b1-4)GlcNAc): -0.133
- glycan array binding signal (z-score) [10]: -0.296
- glycan array binding signal (z-score) [11]: 0.029
- glycan array binding signal (z-score) [12]: 4.83
- glycan array binding signal (z-score) [13]: 0.04
- glycan array binding signal (z-score) [14]: 0.054
- glycan array binding signal (z-score) [15]: 0.065
- glycan array binding signal (z-score) [16]: -0.35
- glycan array binding signal (z-score) [17]: 3.09
- glycan array binding signal (z-score) [18]: 0.854
- glycan array binding signal (z-score) [19]: -0.135
- glycan array binding signal (z-score) [20]: -0.5
- glycan array binding signal (z-score) [21]: -0.306
